# A selection: hits, their analogues and other compounds. The true share with any hit is near 4.7%.
# D1 ag: activates the human D1 dopamine receptor; 1% of 360,000 active; P21728; activation, % at 2 µM; HEK293 T-REx D1 cells, calcium flux, agonist mode; note: 0% is about no effect
# Target sequence (P21728 whole entry, looked up): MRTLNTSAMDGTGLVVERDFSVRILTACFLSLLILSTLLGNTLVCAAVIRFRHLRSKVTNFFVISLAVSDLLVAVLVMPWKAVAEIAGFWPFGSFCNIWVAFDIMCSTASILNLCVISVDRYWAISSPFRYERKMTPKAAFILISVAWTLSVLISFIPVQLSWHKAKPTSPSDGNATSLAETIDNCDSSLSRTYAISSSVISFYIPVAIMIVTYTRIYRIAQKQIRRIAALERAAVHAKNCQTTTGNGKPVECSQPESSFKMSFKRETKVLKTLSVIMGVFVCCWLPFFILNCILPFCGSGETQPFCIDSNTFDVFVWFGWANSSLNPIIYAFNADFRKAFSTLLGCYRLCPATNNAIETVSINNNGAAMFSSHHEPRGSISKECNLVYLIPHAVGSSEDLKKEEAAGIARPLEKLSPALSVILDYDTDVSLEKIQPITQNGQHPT
#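 Agonism was scored from calcium flux recorded over 180 s (1 read/s) after pintool compound addition, following a 10-cycle baseline. Cells were inducible force-coupled HEK293 TREx D1, plated overnight at 30 C and loaded with no-wash calcium dye.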
# TRHR ag: agonists of human TRH receptor; activation, % at 2 µM; 0.18% of 360,000 active; TRHR cells, calcium flux fluo-8, FDSS agonist mode; AID 493084; P34981; note: 0% is about no effect
#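 In this calcium-flux screen, cells bearing human TRHR are dye-loaded with fluo-8, baselined for 10 cycles, then exposed to library compounds; positive kinetic calcium responses during the agonist phase mark hits, with TRH as control.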
# TRHR enhancer: TRH receptor (human) allosteric enhancement; P34981; TRHR cells, fluo-8 calcium fluorescence, EC20 TRH enhancement; enhancement, % at 2 µM; 0.66% of 360,000 active; in the data active = enhancement above about 30%; note: 0% is about no effect
#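 Enhancer read-out: after compound pinning and an initial kinetic agonist-mode read, an EC20 of TRH (10 nM final) was injected and fluo-8 calcium signal (Ex 480/Em 530) followed at 1 s/cycle for 100 cycles in TRHR-expressing cells.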
# D1 PAM: potentiators of human D1 dopamine receptor | 0.036% of 360,000 active | potentiation, % at 10 µM | P21728 | HEK293 TREx D1 cells, calcium flux, dopamine EC20 potentiation; in the data active = potentiation above about 30%; note: 0% is about no effect
# D1 antagonist: blocks dopamine activation of the human D1 receptor. P21728. HEK293 TREx D1 cells, calcium flux, dopamine EC80; hits give low values. activity change, negative = inhibition, % at 10 µM. 3.2% of 360,000 active. AID 504652; in the data active = activity change below about -30%; note: % is set by controls: 0 for no effect and ±100 for the full control effect
#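 Kinetic fluorescence of a calcium dye serves as the read-out. D1-expressing Hek293 Trex cells, induced overnight at 30 C, are exposed to compound for 180 s before an EC80 dopamine addition, then read 180 s further.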
# * hit, by the source's call; . = no result shown. Cut-off read from the data, not from the text of the source, unless noted: active = activation above about 30%; inactive = the rest.
SMILES,D1 ag,TRHR ag,TRHR enhancer,D1 PAM,D1 antagonist
O=[N+]([O-])c1cc(C(F)(F)F)ccc1Sc1ccccn1,-1,0,-1,-8,13
CC(C)CN(CC(C)C)C(=O)COc1ccccc1C(N)=O,4,0,4,-1,-35*
O=C(NCCCN1CCOCC1)c1ccc(CS(=O)(=O)Cc2ccccc2Cl)o1,2,-1,-1,1,-45*
Cc1ccc2cc(CCNC(=O)c3cccs3)c(=O)[nH]c2c1,-4,-1,2,-4,11
O=C(CSc1nc2ccccc2c(=O)n1-c1ccc(F)cc1)Nc1ccc(Cl)c(S(=O)(=O)N2CCOCC2)c1,6,2,3,-4,-52*
COc1cc(NC(=O)CSc2nc3ncccc3o2)cc(OC)c1,0,0,-5,-5,-9
O=C(O)c1cccc(NC(=O)c2cccc(S(=O)(=O)Nc3cccc([N+](=O)[O-])c3)c2)c1,0,0,-5,16,-1
C=C(C)COc1ccc(-c2[nH]ncc2Oc2cccc(OC)c2)c(O)c1,5,0,2,-4,-39*
O=C(c1ccccc1)N1N=C(c2ccccc2)CC1c1cccs1 (stereo not drawn),4,1,4,-9,-67*
CCC1CN(C(=O)N2CCC(C(=O)NCCC3=CCCCC3)CC2)c2cc(C)ccc2O1 (stereo not drawn),1,0,-7,-3,-31*
CC[C@H](C)/C=C(C)/C=C/C(=O)Cc1cc(O)c(C)c(O)c1C=O,14,3,-6,-7,-16
COc1cccc(NC(=O)Cn2c(=O)n(CCc3ccccc3)c(=O)c3c4c(sc32)CN(C(C)=O)CC4)c1,2,1,1,-6,-7
COCCNCCCCOc1ccc(Br)cc1C,11,0,-1,-8,-17
CC(=O)Nc1nnc(/C=C/c2cccc([N+](=O)[O-])c2)s1,-2,0,-1,-1,-54*
COc1ccc(N2CC(C(=O)NC3CCCCC3)CC2=O)cc1 (stereo not drawn),-1,0,-3,-1,-3
CC(Cc1ccccc1)NC(=O)c1cc2ccccc2o1 (stereo not drawn),48*,-2,-6,-20,-7
COc1ccc(OC)c(CN2CCN(CC(=O)Nc3ccccc3C(=O)NC3CC3)CC2)c1,-1,0,4,-10,-13
O=C(CSCc1c(F)cccc1F)Nc1ccccc1,1,0,0,-12,-74*
O=C(CN(Cc1ccco1)C(=O)CNS(=O)(=O)c1ccc(Cl)cc1)NCc1ccco1,0,0,3,-1,-52*
O=C1CCCC(=O)N1c1ccc(N2CCN(c3ccccc3)CC2)c([N+](=O)[O-])c1,4,0,10,-7,-46*
O=C1OCC(CO)(CO)N=C1NNc1ccccc1Cl,3,1,31*,4,-17
COc1ccc(OCc2cc(C(=O)N3CCCCCC3)no2)c(Cl)c1,4,1,1,-9,0
O=C(COc1ccccc1Cl)NC(=S)Nc1ccc(CN2CCOCC2)cc1,8,0,6,-2,-2
O=C(COc1ccc2c(c1)OCO2)Nc1cccc(F)c1,3,0,-4,.,-44*
Cc1cnc(C(=O)OCC(=O)Nc2cccc(S(=O)(=O)N3CCCCC3)c2)cn1,3,2,2,3,-1
OCCN(CCO)CC(O)Cn1c2ccccc2c2ccccc21 (stereo not drawn),3,0,6,1,11
CC(NC(=O)CCCN1C(=O)c2ccccc2C1=O)c1ccc2c(c1)CCCC2 (stereo not drawn),3,0,2,9,-40*
CC(NCc1cccc(OCc2ccccc2)c1)C(O)c1ccccc1 (stereo not drawn),42*,2,-3,-3,.
O=C(CN1CCN(Cc2ccccc2Cl)C1=O)NCCCN1CCOCC1,2,0,4,1,-5
O=C(NCc1cccs1)c1ccc(N2CCCC2=O)cc1,2,1,-1,0,5

# High-throughput results deposited in PubChem by National Center for Advancing Translational Sciences (NCATS).
